# In PubChem BioAssay (NCATS):
# “And” between values parts separate entries of the source, which are not always exact repeats. Equal entries are not always repeated. Inconclusive results are not listed. The source made the active and inactive calls. Unless noted, calls follow the shape of the dose curve; as a rule, active = well fitted curve in the direction sought with a large enough effect; inconclusive = small, poorly fitted or top-dose-only effect, or another doubt; inactive = no such curve, though single readings can be large; an effect the other way counts as inactive or inconclusive.
# Experiments:
# [1] = Cell Proliferation Assay against the TMD8 Cell Line (AID 651645); conditions: TMD8 DLBCL cell line proliferation/viability; at 46.1 µM (top of the series);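 also: cells exposed to compound for 48 h before reading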
# In short: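 TMD8 ABC DLBCL cells, 500 per well in phenol red-free RPMI with 5% FBS, were treated with compound by pin transfer and incubated 48 hours at 37C, 5% CO2. Viability was read by CellTiter-Glo luminescence, normalised to DMSO (100%) and 9.2 uM bortezomib (0%).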
# [2] = Cell Proliferation Assay against the HBL1 Cell Line (AID 651646); conditions: HBL1 DLBCL cells; at 46.1 µM (top of the series);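 also: cells exposed to compound for 48 h before reading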
# In short: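 CellTiter-Glo luminescence after 48 h compound exposure at 37C gives percent activity, with DMSO as 100% and 9.2 uM bortezomib final as 0%. Cells: 500 log-phase HBL1 per well, RPMI plus 5% FBS.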
# [3] = Cell Proliferation Assay against the TMD8 Cell Line (Caspase readout at 8 hrs) (AID 651713); conditions: TMD8 lymphoma cells, caspase activation luminescence; series mostly up to 46.1 µM; also: potency is read from the fitted curve at half-maximal effect;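 as to caspase activation: 0% = DMSO and 100% = 9.2 µM bortezomib caspase signal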
# In short: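 Luminescent caspase 3/7 assay; TMD8 cells, 8 h treatment at 37C, 5% CO2. Normalisation: DMSO 0%, 9.2 uM bortezomib 100%.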
# [4] = qHTS assay for small molecule activators of the nuclear factor-kappa B (NF-kB) signaling pathway (AID 651749; active = well fitted activation curve with a large enough effect in the signal ratio; the % refers to the signal ratio; also: % of control where 0% means no effect); conditions: NF-kB-bla ME-180 cells, beta-lactamase FRET ratio, 16 h; stronger effect = higher value
# In short: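 FRET-based beta-lactamase detection in ME-180 cells reports NF-kB response-element-driven transcription following overnight (16 hr) compound treatment.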
# [5] = biological target: Tumor necrosis factor (Homo sapiens) (UniProt P01375); assay: qHTS assay to identify small molecules that stimulate Tumor Necrosis Factor-alpha (TNF-alpha) secretion (AID 651757; active = well fitted curve in the direction sought with a large enough effect in the signal ratio; the % refers to the signal ratio; also: 0% is about no effect); conditions: Human cells, HTRF 665/615 ratio; series mostly up to 92.2 µM
# Chain of Tumor necrosis factor (Homo sapiens) (P01375 whole entry, looked up): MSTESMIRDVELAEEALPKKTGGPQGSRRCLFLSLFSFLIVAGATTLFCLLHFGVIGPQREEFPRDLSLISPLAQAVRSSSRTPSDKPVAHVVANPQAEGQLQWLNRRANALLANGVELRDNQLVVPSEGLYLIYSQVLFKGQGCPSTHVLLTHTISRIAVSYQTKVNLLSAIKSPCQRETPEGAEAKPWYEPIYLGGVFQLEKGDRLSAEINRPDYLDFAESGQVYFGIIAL
# In short: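 Using 3000 THP-1 cells per well, compounds and controls were applied for 17 hrs at 37 C. Detection followed with two labeled anti-TNF-alpha antibodies (cryptate donor, XL665 acceptor) for 3 hr at room temperature, measured by TR-FRET.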
# [6] = qHTS assay for small molecule activators of the p53 signaling pathway (AID 651743; active = well fitted activation curve with a large enough effect in the signal ratio, not every such curve was filed as active; the % refers to the signal ratio; also: % of control where 0% means no effect); conditions: HCT-116 p53RE-bla, beta-lactamase FRET ratio, 16 h; stronger effect = higher value
# In short: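 A beta-lactamase reporter under p53 response element control, stably carried by HCT-116 cells, reported pathway activation. Test compounds were applied for 16 hours at 37 C, and fluorescence was measured 2 hours after adding the B/G FRET substrate.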
# [7] = qHTS assay for small molecule disruptors of the mitochondrial membrane potential - 5 hr assay (AID 651755; calls by dose curve; also: nearly all actives have a fitted effect of over 40% in size; also: potency is read from the fitted curve at half-maximal effect); conditions: JC-1-type ratio dye; series mostly up to 92.2 µM
# In short: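 Membrane-potential dye readout: red aggregate (540 ex/590 em) versus green monomer (490 ex/535 em) fluorescence after 30 min dye loading, following 5 hr compound exposure at 37C of overnight-plated HepG2 cells.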
# [8] = qHTS assay for small molecule agonists of the antioxidant response element (ARE) signaling pathway (AID 651741; active = well fitted activation curve with a large enough effect in the signal ratio; the % refers to the signal ratio; also: potency is read from the fitted curve at half-maximal effect; as to activation: % of control where 0% means no effect); conditions: HepG2 ARE-bla reporter, beta-lactamase FRET ratio, 16 h; series mostly up to 96 µM
# In short: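 Agonist activity is measured as ARE-driven beta-lactamase expression in a stable HepG2 reporter line, using 16 h compound treatment at 37 C and a FRET substrate fluorescence readout after 2 h.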
# [9] = qHTS assay for small molecule disruptors of the mitochondrial membrane potential - 1 hr assay (AID 651754; calls by dose curve; also: nearly all actives have a fitted effect of over 35% in size; also: potency is read from the fitted curve at half-maximal effect); conditions: series mostly up to 92.2 µM
# In short: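 In this qHTS format, a 1 hr compound treatment of HepG2 cells precedes Mito-MPS staining, and membrane potential is judged from aggregate (red) against monomer (green) fluorescence intensity.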
# [10] = Cell Proliferation Assay against the TMD8 Cell Line (Caspase readout at 16 hrs) (AID 651712); conditions: TMD8 lymphoma cells, caspase activation luminescence; series mostly up to 46.1 µM;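 also: 0% = DMSO and 100% = 9.2 µM bortezomib caspase activation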
# In short: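 Caspase-Glo luminescence measured apoptosis after a 16 h, 37 C compound exposure of TMD8 cells (500 cells/well, 5% FBS RPMI). DMSO set 0% and bortezomib at 9.2 uM final set 100% activity.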
compound,measurement,setting,value
NC1(c2ccc(-c3nc4ccn5c(=O)[nH]nc5c4cc3-c3ccccc3)cc2)CCC1,viability (% of control),[1],-0.504%
same,"viability, percent of control",[2],1.05%
same,Potency,[3],26.4 µM (active)
N=C(N)c1ccc(OCCCCCOc2ccc(C(=N)N)cc2)cc1,activation,[4],0.454% (inactive) and 0.519% (inactive)
same,outcome,[5],inactive
CC[C@H](C)C(=O)O[C@H]1C[C@@H](C)C=C2C=C[C@H](C)[C@H](CC[C@@H]3C[C@@H](O)CC(=O)O3)[C@H]21,activation,[6],-3.22% (inactive)
same,activation,[4],-1.44% (inactive)
same,Potency,[7],inactive
same,outcome,[5],inactive
OC(Cn1cncn1)(Cn1cncn1)c1ccc(F)cc1F,activation,[6],-0.436% (inactive)
same,activation,[4],-1.38% (inactive)
S=P(N1CC1)(N1CC1)N1CC1,activation,[6],23.1% (inactive)
same,activation,[4],0.913% (inactive)
CC(=O)[C@H]1CC[C@H]2[C@@H]3CCC4=CC(=O)CC[C@]4(C)[C@H]3CC[C@]12C,activation,[6],-1.4% (inactive) and -5.04% (inactive) and -4.98% (inactive)
same,outcome,[5],inactive
Cc1ccnc2c1NC(=O)c1cccnc1N2C1CC1,Potency,[8],inactive
same,activation,[6],-7.19% (inactive)
same,outcome,[5],inactive
CN(C)c1ccc(C(=C2C=CC(=[N+](C)C)C=C2)c2ccc(N(C)C)cc2)cc1,Potency,[9],0.668 µM (active)
same,Potency,[7],1.19 µM (active)
CC(=O)Oc1ccccc1C(=O)Nc1ncc([N+](=O)[O-])s1,activation,[4],-1.07% (inactive)
Cc1noc(NS(=O)(=O)c2ccc(N)cc2)c1C,Potency,[8],inactive
same,activation,[6],-3.81% (inactive) and -3.88% (inactive)
same,activation,[4],-1.4% (inactive) and -1.01% (inactive)
same,outcome,[5],inactive
CC(C)C[C@H](NC(=O)[C@H](CCc1ccccc1)NC(=O)CN1CCOCC1)C(=O)N[C@@H](Cc1ccccc1)C(=O)N[C@@H](CC(C)C)C(=O)[C@@]1(C)CO1,viability (% of control),[1],3.43%
same,"viability, percent of control",[2],3.69%
COc1cc([C@@H]2c3cc4c(cc3[C@H](O)[C@H]3COC(=O)[C@H]23)OCO4)cc(OC)c1OC,viability (% of control),[1],0.77%
same,"viability, percent of control",[2],23.7%
Cc1ncc([N+](=O)[O-])n1CCO,Potency,[8],inactive
same,activation,[6],-1.78% (inactive)
CC1=NN(c2ccccc2)C(=O)C1,activation,[6],-1.06% (inactive) and 1.05% (inactive)
same,activation,[4],1.02% (inactive) and -0.66% (inactive)
same,outcome,[5],inactive
CNC(=O)c1cc(Oc2ccc(NC(=O)Nc3ccc(Cl)c(C(F)(F)F)c3)cc2)ccn1,viability (% of control),[1],-0.0117%
same,"viability, percent of control",[2],1.39%
C[C@]12C=CC(=O)C=C1CC[C@@H]1[C@@H]2C(=O)C[C@@]2(C)[C@H]1CC[C@]2(O)C(=O)CO,activation,[4],1.39% (inactive)
same,Potency,[9],inactive
same,Potency,[7],inactive
same,outcome,[5],inactive
COc1ccc2cc3[n+](cc2c1OC)CCc1cc2c(cc1-3)OCO2,Potency,[8],33.5 µM (active)
same,activation,[6],9.7% (inactive)
same,Potency,[9],21.1 µM (active)
same,Potency,[7],9.44 µM (active)
CCc1cc(C(N)=S)ccn1,Potency,[8],inactive
same,activation,[6],-0.635% (inactive) and 1.18% (inactive)
same,activation,[4],0.391% (inactive) and -1.64% (inactive)
same,Potency,[9],inactive
same,Potency,[7],inactive
same,outcome,[5],inactive
COc1cc2c(Nc3ccc(Br)cc3F)ncnc2cc1OCC1CCN(C)CC1,viability (% of control),[1],8.14%
same,"viability, percent of control",[2],4.03%
same,outcome,[10],inactive
Cc1cc(NS(=O)(=O)c2ccc(N)cc2)no1,Potency,[8],inactive
same,activation,[6],-3.47% (inactive)
same,outcome,[5],inactive
NC(N)=NC(N)=NCCc1ccccc1,Potency,[8],37.6 µM (active)
same,activation,[6],7.9% (inactive) and 8.21% (inactive)
same,activation,[4],0.778% (inactive) and 0.59% (inactive)
same,outcome,[5],inactive
O=C(N[C@H](CO)[C@H](O)c1ccc([N+](=O)[O-])cc1)C(Cl)Cl,Potency,[8],inactive
same,activation,[6],0.234% (inactive) and 2.8% (inactive)
same,activation,[4],-1.34% (inactive) and 1.06% (inactive)
same,Potency,[9],inactive
same,Potency,[7],inactive
same,outcome,[5],inactive
COc1cc2nc(N3CCCN(C)CC3)nc(NC3CCN(Cc4ccccc4)CC3)c2cc1OC,viability (% of control),[1],3.15%
same,"viability, percent of control",[2],3.52%
same,Potency,[3],26.4 µM (active)
NNC(=O)c1ccncc1,Potency,[8],inactive
same,activation,[6],0.245% (inactive)
same,activation,[4],-1.16% (inactive)
same,Potency,[9],inactive
same,Potency,[7],inactive
same,outcome,[5],inactive
Cc1nnc(NS(=O)(=O)c2ccc(N)cc2)s1,Potency,[8],inactive
same,activation,[6],-1.27% (inactive)
same,outcome,[5],inactive
N[C@@H](Cc1ccc(O)c(O)c1)C(=O)O,activation,[4],0.678% (inactive)
O=C(O)c1cc(=O)[nH]c(=O)[nH]1,Potency,[8],inactive
same,activation,[6],-1.01% (inactive)
same,outcome,[5],inactive
CCN(CC)CCn1c(=O)c(Cc2ccc(OC)cc2)nc2ccccc21,viability (% of control),[1],89.1%
same,"viability, percent of control",[2],99.1%
same,outcome,[10],inactive
same,Potency,[3],inactive
